Measured values reported in PubChem BioAssay AID720490 (Broad Institute, 2013).
Entries with a potency or affinity are not part of this list.

Experiment: Shn3 3'UTR reporter signal decrease – cell-based, Clone20 osteoblasts, firefly luciferase, cherry-pick, set 2, Schnurri-3 inhibitor project, dose response (AID 720490)
Conditions: Clone20 osteoblast Shn3 3'UTR firefly luciferase, 24 h; series mostly up to 35 µM; activity change, negative = inhibition: at the top concentration;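 active means compound whose fitted half-maximal concentration for signal loss stays within twice its top tested dose in every run; inconclusive means runs not all active and not all inactive; inactive means every run inactive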

Activity change, negative = inhibition, inactive:
CCN(CC)Cc1c(O)ccc2c1O/C(=C\C=C\c1ccccc1)C2=O 0.079%
O=C1S/C(=C\c2ccc(N3CCOCC3)o2)C(=O)N1Cc1c(F)cccc1Cl -0.988%
CCOC(=O)c1cn(CC(=O)Nc2cccc(Cl)c2C)nn1 3.38%
CCOC(=O)Cn1c(S(=O)(=O)Cc2ccccc2Cl)nc(-c2ccccc2)c1-c1ccccc1 -13.2%
